VP16 counter: VP16 counterscreen qHTS for inhibitors of ROR gamma transcriptional activity | AID 2546, 2010 | Potency, µM (titrated, usually from 53.6 µM), actives largely listed as inhibitors | Drosophila S2 Gal4-VP16 UAS-luciferase, luminescence, 20 h | actives 3.5% (n = 310,000);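 also: Gal4-VP16 expression switched on by copper sulfate through the metallothionein promoter; nearly all actives have a fitted effect of over 50% in size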
RORg inh: qHTS for inhibitors of ROR gamma transcriptional activity | Nuclear receptor ROR-gamma (Mus musculus), P51450 | Drosophila S2 Gal4-RORgamma UAS-luciferase reporter, 20 h | Potency, µM (titrated, usually from 53.6 µM), most hits filed as inhibitors | actives 5.4% (n = 310,000) | AID 2551, 2010; also: nearly all actives have a fitted effect of over 60% in size
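Compounds are pin-transferred onto Drosophila Schneider cells expressing a copper-inducible Gal4–ROR gamma transactivation domain fusion. After 1 hr, copper sulfate is added to 700 uM final; luciferase is read 20 hr later.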
TDP1 cell noCPT: qHTS for Inhibitors of human tyrosyl-DNA phosphodiesterase 1 (TDP1): qHTS in cells in absence of CPT; actives 15% (n = 420,000); DT40 Tdp1-/- hTDP1 cells, no CPT, ATP luminescence, 48 h; Potency, µM (top dose mostly 46.2 µM), most hits filed as inhibitors; also: nearly all actives have a fitted effect of over 55% in size
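Chicken DT40 Tdp1-/- cells complemented with human TDP1, screened without camptothecin (DMSO vehicle only), 400 cells/well. Compounds pin-transferred, cells incubated at 37 °C for at least 48 hr. Growth read as ATP-dependent luminescence (CellTiter-Glo, 30 min at RT).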
12-LOX inh: Primary qHTS assay for inhibitors of human arachidonate 12S-lipoxygenase (ALOX12): Round 2. Polyunsaturated fatty acid lipoxygenase ALOX12 (Homo sapiens), P18054. purified 12hLO, xylenol orange hydroperoxide absorbance. Potency, µM (top dose mostly 108 µM), hits mostly inhibitors. actives 1.1% (n = 580,000). AID 1671190, 2021
Target sequence (P18054 whole entry, looked up): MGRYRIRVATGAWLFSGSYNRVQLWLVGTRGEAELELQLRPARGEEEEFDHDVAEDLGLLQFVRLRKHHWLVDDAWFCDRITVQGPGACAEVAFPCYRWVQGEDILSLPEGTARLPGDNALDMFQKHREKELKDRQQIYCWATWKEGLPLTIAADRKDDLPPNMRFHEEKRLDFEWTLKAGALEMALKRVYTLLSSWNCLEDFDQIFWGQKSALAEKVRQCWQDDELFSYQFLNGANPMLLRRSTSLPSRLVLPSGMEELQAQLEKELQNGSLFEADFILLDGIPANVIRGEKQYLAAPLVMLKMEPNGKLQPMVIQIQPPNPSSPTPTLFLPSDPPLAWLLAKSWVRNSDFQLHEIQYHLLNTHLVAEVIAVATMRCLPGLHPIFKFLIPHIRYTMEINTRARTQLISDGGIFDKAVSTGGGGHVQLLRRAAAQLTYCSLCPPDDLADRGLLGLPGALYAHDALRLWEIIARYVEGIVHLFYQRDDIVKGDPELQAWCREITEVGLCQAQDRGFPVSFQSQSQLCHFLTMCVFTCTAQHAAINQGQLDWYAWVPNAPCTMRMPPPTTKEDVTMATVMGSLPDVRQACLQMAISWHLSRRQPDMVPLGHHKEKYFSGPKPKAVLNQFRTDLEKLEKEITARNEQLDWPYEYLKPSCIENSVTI
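Purified human 12hLO at 150 nM in 25 mM Hepes, 0.01% Triton X-100, pH 7.0, preincubated 15 min at room temperature with compound. Reaction started with 40 uM arachidonic acid, 30 min at room temperature. Hydroperoxide measured by Fe-xylenol orange, 573/405 nm absorbance ratio.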
DT40 TDP1 CPT: qHTS for Inhibitors of human tyrosyl-DNA phosphodiesterase 1 (TDP1): qHTS in cells in presence of CPT. chicken DT40 Tdp1-/-;hTDP1 cells + 20 nM CPT, ATP luminescence, 48 h. Potency, µM (series often up to 46.2 µM), most hits filed as inhibitors. actives 12% (n = 420,000); also: nearly all actives have a fitted effect of over 55% in size
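Cell growth measured by CellTiter-Glo luminescence after a minimum 48 h, 37 C compound exposure with 20 nM CPT in Tdp1-knockout DT40 cells stably expressing hTDP1, seeded 400/well; qHTS titration format.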
ELG1 DNA repair: qHTS screen for small molecules that inhibit ELG1-dependent DNA repair in human embryonic kidney (HEK293T) cells expressing luciferase-tagged ELG1 | HEK293T ELG1-luciferase reporter, luminescence, 16 h; DNA damage induced by 5-fluorouridine | Potency, µM (highest dose often 46.1 µM), actives largely listed as inhibitors | actives 2.3% (n = 330,000) | AID 504467, 2011; also: nearly all actives have a fitted effect of over 55% in size
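Quantitative HTS, concentration-response format. 2,000 cells/well co-treated with 5-fluorouridine and compound, 16 hr in 5% CO2 at 37 °C; ONE-Glo luminescence read after 30 min.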
Numbers stand for hits; i = inactive; ? = inconclusive; nt = no result given; [ ] = remark or other dose. Only some compounds are listed: those with a hit (about 15% of all), similar ones and a draw of the others. Calls follow the shape of the dose curve; as a rule, active = well fitted curve in the direction sought with a large enough effect; inconclusive = small, poorly fitted or top-dose-only effect, or another doubt; inactive = no such curve, though single readings can be large; an effect the other way counts as inactive or inconclusive.

SMILES	VP16 counter	RORg inh	TDP1 cell noCPT	12-LOX inh	DT40 TDP1 CPT	ELG1 DNA repair
CSCC[C@@H](NC(=O)[C@@H](Cc1ccccc1)NC(=O)CNC(=O)CNC(=O)[C@@H](N)Cc1ccc(O)cc1)C(=O)O	nt	nt	nt	i	nt	nt
Cc1cccc(C)c1-n1nnnc1C(c1cc2ccccc2o1)N1CCC(n2c(=O)[nH]c3ccccc32)CC1 (stereo unspecified)	nt	nt	1.3µM	i	1.46µM	nt
CCN1C[C@@H]2[C@@H]3C(=O)N(Cc4ccccc4)C(=O)[C@@H]3[C@](CC)(C1=O)N2C(=O)c1ccc(C(C)(C)C)cc1	nt	nt	?	i	?	nt
CCCCCCCCCCCCCCCCCC[N+](C)(C)CCC[Si](OC)(OC)OC	i	i[10 µM]	12µM	nt	24µM	nt
Cc1cccc(-n2c(O)c(/C=C3/C(c4ccccc4)=Nc4ccccc43)c(=O)[nH]c2=O)c1	?	i	2.3µM	i	2.9µM	i
O=C1NCCOC(=O)[C@@H](Cc2ccc(F)cc2)CC/C=C/C[C@@H]1CC(=O)N(CCO)Cc1ccccc1	nt	nt	23.1µM	i	20.6µM	i
O=C(CCc1nc2ccccc2s1)N1[C@H]2CC[C@@H]1c1cnc(-c3ccc(F)cc3)nc1C2	nt	nt	nt	i	nt	nt
Cc1cnc(C)c(Nc2nc(C(N)Cc3ccc(C(F)(F)F)cc3)cs2)n1 (stereo unspecified)	nt	nt	12µM	?	12µM	nt
CC(C)N(C)CC1CCN(C(=O)c2cn(Cc3ccccc3)c3ccccc23)CC1	nt	nt	nt	i	nt	nt
Cc1ncc2c(n1)C[C@@H]1CC[C@H]2N1C(=O)c1nn(C)c2ccccc12	nt	nt	nt	i	nt	nt
CNC(=O)c1cccn(Cc2cc(C(F)(F)F)cc(C(F)(F)F)c2)c1=O	i	i	?	i	?	6.5µM
COC(=O)C1(O)CC2OC1(C)n1c3ccccc3c3c4c(c5c6ccccc6n2c5c31)C(=O)NC4 (stereo unspecified)	?	i[10 µM]	nt	nt	nt	nt
Cc1cc(C)c(NC2=NCCCS2)c(C)c1	i	i	i	i	i	i
CCOC(=O)c1ccc(Oc2coc3cc(OC(=O)N(C)C)ccc3c2=O)cc1	nt	nt	nt	i	nt	nt
COCC(=O)NC[C@H]1C[C@@H]2CCN1C[C@@H]2c1cc(-c2ccccc2OC)nc(C)n1	nt	nt	nt	i	nt	nt
Cn1c(NN=O)nc2ccccc21	?	0.035µM	?	i	?	?
Cc1ccc(-n2c(/C=C/c3cccc4ccccc34)nc3ccccc3c2=O)cc1	nt	nt	20.6µM	i	?	nt
CNC(C)CC1CCCCC1 (stereo unspecified)	nt	nt	i	i	i	nt
O=C(NC[C@H]1C[C@@H]2CCN1C[C@@H]2CN1CCN(c2ccccc2)CC1)Nc1ccsc1	nt	nt	nt	i	nt	nt
COc1ccc(CC(=O)Nc2ccc(N3CCC(NC(C)Cc4cccnc4)CC3)cc2)cc1 (stereo unspecified)	nt	nt	nt	i	nt	nt
COC(=O)C1=C(c2ccc(-c3ccccc3)c(F)c2)C[C@@H]2CC[C@H]1N2C(=O)NC(C)C	nt	nt	18.4µM	i	13µM	i
COc1ccccc1Oc1c(C)oc2cc(OC(=O)N(C)C)ccc2c1=O	i	i	i	?	i	?
CN(C[C@H]1CN2CC[C@H]1C[C@@H]2CNC(=O)c1ccccc1)c1ccccc1	nt	nt	nt	i	nt	nt
Cc1oc(-c2cccc(Cl)c2)nc1CN1CCC(C(=O)NCCCN2CCN(c3ccc(F)cc3)CC2)CC1	nt	nt	2.9µM	?	4.6µM	nt

Screening data: PubChem, National Center for Advancing Translational Sciences (NCATS)
